# Reference: the supplement of paper PMC12632987
# T1: USP38, Q8NB14
# T1 chain: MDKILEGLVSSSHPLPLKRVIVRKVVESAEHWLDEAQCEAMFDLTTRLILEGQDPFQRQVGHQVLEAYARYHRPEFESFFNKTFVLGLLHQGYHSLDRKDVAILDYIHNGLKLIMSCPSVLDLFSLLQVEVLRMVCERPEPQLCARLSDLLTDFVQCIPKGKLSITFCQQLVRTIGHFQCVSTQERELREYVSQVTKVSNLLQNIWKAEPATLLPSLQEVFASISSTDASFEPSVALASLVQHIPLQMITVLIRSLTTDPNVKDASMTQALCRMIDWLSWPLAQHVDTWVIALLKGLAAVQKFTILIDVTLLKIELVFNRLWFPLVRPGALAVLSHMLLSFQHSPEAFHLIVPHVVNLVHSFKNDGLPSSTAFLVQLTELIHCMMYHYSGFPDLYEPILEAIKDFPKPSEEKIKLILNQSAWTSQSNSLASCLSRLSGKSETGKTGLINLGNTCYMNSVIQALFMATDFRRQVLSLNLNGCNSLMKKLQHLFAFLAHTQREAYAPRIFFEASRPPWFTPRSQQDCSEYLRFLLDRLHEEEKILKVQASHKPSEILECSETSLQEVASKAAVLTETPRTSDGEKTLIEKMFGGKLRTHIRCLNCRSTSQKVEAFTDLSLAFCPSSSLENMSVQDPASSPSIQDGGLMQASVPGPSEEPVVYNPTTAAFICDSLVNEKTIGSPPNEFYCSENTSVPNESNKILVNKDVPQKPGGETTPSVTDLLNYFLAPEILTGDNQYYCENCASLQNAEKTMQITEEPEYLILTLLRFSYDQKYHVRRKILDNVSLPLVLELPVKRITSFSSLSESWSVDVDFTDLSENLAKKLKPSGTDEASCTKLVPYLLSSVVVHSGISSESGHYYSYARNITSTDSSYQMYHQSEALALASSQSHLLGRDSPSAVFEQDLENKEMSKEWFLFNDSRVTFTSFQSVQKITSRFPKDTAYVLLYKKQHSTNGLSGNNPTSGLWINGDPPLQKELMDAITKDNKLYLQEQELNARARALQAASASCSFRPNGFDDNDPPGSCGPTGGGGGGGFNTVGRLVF
# B1: usp_38_diff_out_15_85_156 (protein)
# chain: EAEKLKEEIERKIKEAEKLLKEAKKLLADPKAPLEEIRKVLDKAAEALGEAEKLARELRRKFPEEREYVKEVLKRLDKLVDELEKLAREAFEREADALLA
# B2: usp_38_diff_out_15_85_152 (protein)
# chain: SPEEIKKEIKKEIEKAKELIKEAKKLLKDPNAKLEEIRKVLDEAAKALGKAEYLARELRKLSPEYREEVKEYLKELDELVDELEKLEREAFLRMAEEQEA
# B3: usp_38_diff_out_15_85_154 (protein)
# chain: EAEELKREIEEEIRRAEELLAEAEALLADPAAPLEEIEAVLDEAARALGRAEALARELRRRFPEYREYVKEVLERLDELTDRLLALETEAFERRAEEDLA
# B4: usp_38_diff_out_16_109_167 (protein)
# chain: SADEEAAKLLAEATIKELKALAKEAEERLKKLKAKGASEEVLAAEKKLADTAKKAAEEIEKALKKGENILETTNKKWDEVGAAAAEAAELRRAEARARSA
# B5: usp_38_diff_out_15_85_151 (protein)
# chain: SPEELKKKIEEKLEEARRLLEEARRLLADPNAPLEEIRKVLDEAARALGEAEHLARELRKLSPEYREEVEKYLKELDELVDELEALAREAFLREAEAQEA
# B6: usp_38_diff_out_15_114_143 (protein)
# chain: SEEEEAEEELRRLEIEEGLRVAEELLAELEELRKRGRLTPAREERLLLGLEGLAILAIELGDEELARRVLEALRALAEISSPETRARAEALAAELEAAMA
# B7: usp_38_diff_out_15_114_139 (protein)
# chain: SEEEEAEEELRKLEIEQGKKVAEDLLAELERLAKEGRLTPAREERLLLGLKGLAKLAIELKDKELAELVLKALEAFAKISSPEHRKEAEKLAKELKEAMA
# B8: usp_38_diff_out_15_91_164 (protein)
# chain: MSSKTIATKGTRDYLKDAAAEAKELGLEETAKALEEAAALADQLLDLLEQLEKAEKEGADQAEIDKLRKEAKELDAKLNEKISELVPGLAELEQKRIERE
# B9: usp_38_diff_out_15_85_149 (protein)
# chain: KIEELKKQLQAAIDEAEALLAEAEALLKKGTPEALEAARKALDAAAKAIGQADQLLRELRKAGADKEELEAYQKRLDALTDRYEALARELFEKEMELQEK
# B10: usp_38_diff_out_16_109_166 (protein)
# chain: SADEEADRLLAEAAIENFEKLAEEAKEELKKLKAKGASEEVLKAYEDLAKTAREAAEKIREALERGENLRETTREQWDKVGAKAAEASELRRAEARERSA
# B11: usp_38_diff_out_15_91_162 (protein)
# chain: LESKLQAARGTADYAREMQERAEELGLEEEAALLQKVRDAAEELAKLYEELIALQKAGADQAEIDKVRKEAKKLLEELNKLISEAVPAAARILLKEQERE
# B12: usp_38_diff_out_14_75_137 (protein)
# chain: SRKEELRERLAEARARLDALVAEGRITGRLEVELRGILHIAEEAIEAGRLEEAERLLDIAERALDDPANARAIIRANEDFIVSTAKKLDLERIEEEEERR
# B13: usp_38_diff_out_15_85_150 (protein)
# chain: TPEELKAEIEREIEEAERLLERAEELLRDPEAPLEEIRRVLDEAAEALGRADHLARELRRLSPEYRAYVEEVLKRLDELVDRLEELAREAFLREADELEA
# B14: usp_38_diff_out_15_114_142 (protein)
# chain: SAEEEAEEELRELEIKAGKDVAEELLEELKELRKRGRLTPAREERLLLGLRGLAILAIELKNKELAELVLEALEEFAKISDPETRAEAEKLAAELKKAMA
# B15: usp_38_diff_out_16_109_165 (protein)
# chain: SQDEEADRLLAEAAIANLKALAKEAKEELKKLKARGASPEVLAAYQKLADTAEAAAKAIEAALKAGKNLRETTDKQLDAVGAAAAAASALRRAEARERSA
# B16: usp_38_diff_out_14_75_138 (protein)
# chain: SREEELRKRLEEAEARLAELVAQGKITGRKEVELRGILHIAREAIEAGRLEEAEKLLDIAEEALENPEKAKEIIDENEDFIVSTAKELALREIEEEEKRR
# B17: usp_38_diff_out_15_91_160 (protein)
# chain: LESKLQAAKGTADWAKEMREEAEELGLEEEAALLEEVRKLAEELAKLLEELIKLEKEGAPQEEIDKLRKEAKEKEKELNEAISKAVPAAARILLARQEKE
# B18: usp_38_diff_out_16_109_169 (protein)
# chain: SADEEADRLLAEAAIANFRALAEEARARLARLKARGASPAVLAAHQALADTAEAAAAEIEAALAAGENLRETTDRQWDAVGAAAAAASAALRAEARARSA
# B19: usp_38_diff_out_15_42_146 (protein)
# chain: SQLEEELRLIVEAMEAERDRVVADVATLPEAKLKRLARRNLEGAKGEAERTGDPVAAEIAALYEEGLANPATLKAKMQEAVRLTYDRAIAEVRRRMEEEA
# B20: usp_38_diff_out_15_91_163 (protein)
# chain: MSSRTIATEGTLKRLKEDAELARELGLEETAKKAEEAAKLAEELLKLLKEREKAIKAGAPKEEIEKLRKEAKKKEKELNEKLSELVPDWAELELKRIEKE
# B21: usp_38_diff_out_15_114_141 (protein)
# chain: SAEEEAAAELREREVAAGLAVARDLLAELEELARRGRLTPAREERLLLGLRGLARLAIELGDRELAEEVLRALDAFAAIASPELRAEAEALRAELEAAMA
# B22: usp_38_diff_out_15_85_153 (protein)
# chain: SPEEIKKEIEREIEEAERLIEEARRLLEDPEAPLEEVREVLDEAARHLGRAQHLARELRRLSPEYREFVKEAEKRLDELVDELEELAREAHLREAEELEA
# B23: usp_38_diff_out_15_91_161 (protein)
# chain: LESKLQAAEGTADYAKEMKAEAEKLGLEEQAKKLQEVADAAKKLAELYKKLIKLEKEGAPKEEIEKVRKEAKKLEEELNKLISEAVPYMAEILLKKQEKE
# B24: usp_38_diff_out_15_17_145 (protein)
# chain: DEEARRLELEAERAAMDAVIADARATLTRLAAKAKAAGWAEVAAEYEAAIAALDAGDLEAAAEHLERAARLLWDKNPRDATIAGGLAYALRRKVELDRLE
# B25: usp_38_diff_out_16_109_170 (protein)
# chain: SQDEEADRLLAEATIENLKALAEEAKERLKKLEAKGASAEVLKAYKDLAETAKKAAEEIKEALKKGENIRETTDKKWDEVGKAAAAASEARRAEARARSA
# B26: usp_38_diff_out_15_114_140 (protein)
# chain: SAEEEAAEELRQREIAAGRDVARDLLAELRELKKRGRLTPAREERLLLGLEGLARLAIELGDEELARLVLEALDAFAEISDPETQARARALRAELEAAMA
# B27: usp_38_diff_out_15_91_159 (protein)
# chain: LESKLEAARGVAAWAEEMAARARELGLEEEAALFEEVAAAARELAELLEKIIKLKKEGADPKEIEAARKEAKAAEARLNELLSRAVPAAARVLLAEQERE
# B28: usp_38_diff_out_15_85_155 (protein)
# chain: EAEELKREIEREIEEARRLLEEARALLADPAAPLAAIREVLDRAAEALGRAEALARELRRRFPEYREFVKKALEELDRLTDELERLAREAFEREADALAA
# B29: usp_38_diff_out_15_17_144 (protein)
# chain: DPESEALYREALRANIASVFDEAAAIAAKRAARAEAEGNAELAAALRRLRDLLEHRDETPLADIAAAARELAALAEEAGDYRTAAIAGGVAAAAEELAEL
# B30: usp_38_diff_out_15_85_147 (protein)
# chain: ALEELRRELEEAIREARRLLEEARKLLAEKTPEALKAAREALDRAAEHLGRAAELLRELRRAGADPAELARLQAELDELVDEYEKLALELFEKEIELQEA
# B31: usp_38_diff_out_15_85_157 (protein)
# chain: AAEALKAEIQAKIAEAKALLAEAKALLADPAAPLAEIEAVLDAAARALGQAQALARQLRREFPEQAAFVKAANAELDALTDELTALARAAFERRAEADLA
# B32: usp_38_diff_out_16_109_168 (protein)
# chain: SADEEADRLLAEAAIANFRALAADAEAELKRLEARGASPAVLKAYADLAAKAKEAAATIEAALAKGENLRETTDAQWDAVGAAAARASELRRAEARERSA
# Target: T1, USP38, Q8NB14
# Experiment: median log2 fold change of GCK-ALFA target abundance (FLAG IP / Myc IP barcode read proportion) (log2 ratio); each designed protein is fused to an ALFA-tag nanobody in HEK293 cells to bring the named protein to FLAG-tagged glucokinase (GCK); Myc marks an untargeted standard; higher = target protein stabilised (more abundant)
# Settings: target protein: 3xFLAG-MCP-GCK-ALFA reporter; HEK293 landing pad (RPLP)
# Outline: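 An ALFA-nanobody-fused binder library was recombined into HEK293 landing-pad cells and induced with 2 μg mL^−1 doxycycline. Cells were transfected with a plasmid expressing a FLAG-tagged target and a Myc-tagged standard. After 48 h, lysates underwent anti-FLAG and anti-Myc immunoprecipitation, and circular RNA barcodes were reverse transcribed, amplified and sequenced. Target abundance is the per-binder median log2 ratio of FLAG to Myc barcode read proportions. Barcodes needed ≥10^−7 proportion in both replicates, binders ≥3 barcodes per replicate, and a 10^−6 pseudocount was added; the two replicates were pooled.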
row,Binder,median log2 fold change
1,B1,-0.0522
2,B2,0.113
3,B3,-0.0616
4,B4,0.102
5,B5,0.0262
6,B6,-0.119
7,B7,0.292
8,B8,0.19
9,B9,0.113
10,B10,0.186
11,B11,-0.243
12,B12,0.124
13,B13,0.0224
14,B14,0.0926
15,B15,0.0224
16,B16,0.163

row,Binder,median log2 fold change
1,B17,0.0652
2,B18,-0.16
3,B19,-0.607
4,B20,0.082
5,B21,0.234
6,B22,-0.141
7,B23,-0.0204
8,B24,-0.0496
9,B25,0.177
10,B26,0.0749
11,B27,-0.149
12,B28,0.127
13,B29,0.158
14,B30,0.0216
15,B31,0.104
16,B32,0.16
